Shown are actives, neighbours in structure and some others; about 3% of the full set was active somewhere.
Vif imaging: inhibitors of HIV Vif; HEK293T cells, Vif self-association by quenched fluorescence, imaging, 24 h; AID 602346; 340,000 compounds, 0.35% hits; inhibition, % at 7.49 µM; in the data active = inhibition above about 50%, passing the limit was not always enough; inconclusive = no clear call, values can overlap the other calls; inactive = below about 31%
Wnt bcat act: activates Wnt/beta-catenin signaling in a reporter cell assay; 300,000 compounds, 1.2% hits; activation, % at 9.35 µM; activator, plate reader; in the data active = activation above about 30%, passing the limit was not always enough; inconclusive = no clear call, values can overlap the other calls
PfHsp90 yeast 2: reduces growth (ATP signal) of yeast expressing P. falciparum Hsp90; 310,000 compounds, 0.32% hits; inhibition, % at 9.4 µM; S. cerevisiae expressing PfHsp90, BacTiter-Glo ATP, 48 h; yeast lacking PDR1 and PDR3 efflux regulators;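 active = every replicate shows inhibition above about 80%, whatever the replicate mean, limit read from the data; inconclusive = mean inhibition reaches the set limit but some replicate falls short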
esBAF inh: inhibitors of esBAF chromatin remodeling in mouse ES cells | Bmi1-luciferase knock-in reporter, 24 h; 100% = twice the neutral-well signal | reporter increase, % at 12.5 µM | 350,000 compounds, 2% hits | AID 602393; in the data active = activation above about 40%; inconclusive = no clear call, values can overlap the other calls;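 note: a rise in the Bmi1 reporter signal indicates esBAF inhibition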
MITF TRPM1 HTS: MITF TRPM1 promoter activation in melanoma cells; SK-MEL-5 TRPM1-promoter luciferase, 24 h; % of positive control, neutral wells = 0; activation, % at 12.5 µM; 300,000 compounds, 0.75% hits;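 active = mean activation of at least 80% with every replicate also reaching 80%; inconclusive = mean reaches 80% but some replicate falls short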
Glyco luc inh: N-linked glycosylation inhibition. D54 ERlucT glycosylation luciferase reporter, 24 h; percent of 100 nM tunicamycin response. reporter increase, % at 12.5 µM. 360,000 compounds, 0.23% hits. AID 588692;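 active = mean luciferase reporter signal, scaled so untreated is 0 and the glycosylation-blocking control 100, at or above a set limit in every replicate; inconclusive = mean reaches the limit but not every replicate does; inactive = mean below the limit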;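 note: luciferase carries N-glycosylation sites so blocking glycosylation raises the light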
Of the large screens only hits and unclear results are named; the others gave an inactive call.

O=C(COC(=O)c1ccccn1)NCCc1ccc(Cl)cc1	none (no result: PfHsp90 yeast 2)
O=C(CSc1ncnc2nc[nH]c12)c1ccc([N+](=O)[O-])cc1	Glyco luc inh 45 (no result: esBAF inh)
CN(CC(=O)N1CCCCCC1)S(=O)(=O)c1ccc(Br)cc1	none
C/C(=N\Nc1nc(C)cc(-c2ccccc2)n1)c1ccc(O)cc1	none (no result: MITF TRPM1 HTS)
O=c1c2c3c(sc2ncn1/N=C/c1ccc([N+](=O)[O-])o1)CCCC3	PfHsp90 yeast 2 104.9, Glyco luc inh inconclusive (no result: Wnt bcat act)
COc1ccc(C(=O)N/N=C(/C)c2cccc(NC(=O)c3ccncc3)c2)cc1OC	none
C[C@H](CO)N1C[C@H](C)[C@H](CN(C)C(=O)Nc2ccc(C(F)(F)F)cc2)Oc2c(NC(=O)c3ccc(-c4nccs4)cc3)cccc2C1=O	none (no result: Vif imaging, Wnt bcat act, PfHsp90 yeast 2, MITF TRPM1 HTS, Glyco luc inh)
COc1ccc2[nH]c3c(=O)n(/N=C/[C@H]4C(C)C=C(C)CC4C)c(=O)[nH]c3c2c1 (stereo not given in full)	none
CC1CCC(NC(=O)C(=O)Nc2ccc3c(c2)OCO3)CC1 (stereo not given)	Wnt bcat act 32, esBAF inh 56
Cc1occc1C(=O)Nc1ccc2c(c1)OCO2	none (no result: Wnt bcat act, esBAF inh)
O=S(=O)(c1ccc(Cl)cc1)c1snnc1-c1ccccc1	Vif imaging 94 (no result: Wnt bcat act)
CCOc1cc(C2NN=C(c3ccc(C)cc3)S2)ccc1O (stereo not given)	Wnt bcat act 63.4 (no result: esBAF inh)
O=C1C2C3C=CC(CNS(=O)(=O)c4ccccc4)(O3)C2C(=O)N1c1ccc(Cl)cc1 (stereo not given)	PfHsp90 yeast 2 105 (no result: esBAF inh)
O=C(Nc1cccnc1Cl)c1cc2c(s1)-c1ccccc1OC2	esBAF inh 46.0
Cc1ccc(C(C[N+](=O)[O-])n2nc(C)cc2C)cc1 (stereo not given)	none (no result: Vif imaging, Wnt bcat act, esBAF inh)
Cc1cccc(NC(=O)CCC(=O)N/N=C/c2ccco2)c1	none (no result: Vif imaging, esBAF inh)
Cc1nc(-c2ccc(Cl)cc2)sc1C1(C)CC(c2ccc(Cl)cc2)=NO1 (stereo not given)	none
CSc1nc2sc3c(c2c(=O)n1C)CCC3	none
COc1cccc2cc(C(=O)OCC(=O)NC3CCCC(C)C3C)c(=O)oc12 (stereo not given)	esBAF inh 64 (no result: PfHsp90 yeast 2)
CN1CCN(C(=O)C2CCC(=O)N(CCc3cccc(F)c3)C2)CC1 (stereo not given)	none (no result: esBAF inh)
CC(=O)Nc1ccc(/C=C/c2nc3ccccc3o2)cc1	Wnt bcat act 52
C[C@@H]1CN([C@@H](C)CO)C(=O)c2cc(NC(=O)C3CCCCC3)ccc2O[C@H]1CN(C)C	none (no result: Vif imaging, Wnt bcat act, PfHsp90 yeast 2, MITF TRPM1 HTS, Glyco luc inh)
CO[C@H]1CC[C@H]2CCOc3c(C#N)cccc3C(=O)N(C)C[C@@H](OC)[C@H](C)C(=O)N(C)C[C@@H]1O2	none (no result: Vif imaging, Wnt bcat act, PfHsp90 yeast 2, MITF TRPM1 HTS, Glyco luc inh)
CC(C)C(c1nnnn1Cc1ccc2c(c1)OCO2)N1CCN(C)CC1 (stereo not given)	Vif imaging 66 (no result: PfHsp90 yeast 2, MITF TRPM1 HTS)
Cc1ccc2nc(-c3ccc(F)cc3)c(Cc3cccc(Cl)c3)n2c1	esBAF inh 47.8 (no result: PfHsp90 yeast 2, MITF TRPM1 HTS)
O=C(COc1ccc(Br)cc1Cl)c1ccc[nH]1	esBAF inh 74.2, MITF TRPM1 HTS 101.9
CN(c1ccccc1)c1nc2ccsc2c(=O)s1	esBAF inh 46.6, MITF TRPM1 HTS 98.7 (no result: PfHsp90 yeast 2)
O=C(CCc1ccccc1)Nc1ccc(NC(=O)c2ccco2)nc1	Wnt bcat act 36, MITF TRPM1 HTS inconclusive
CCC(=O)Nc1cccc(NC(=S)NC(=O)c2ccccc2Cl)c1	none (no result: Wnt bcat act, esBAF inh)
Cc1ccc(S(=O)(=O)O/N=C2/CCCc3occc32)cc1	none (no result: Wnt bcat act)
COc1ccc(/C(N)=N/OC(=O)c2ccc(C)c([N+](=O)[O-])c2)cc1	esBAF inh 70 (no result: Wnt bcat act)
CC(C)(C)C(=O)Nc1cc(NC(=O)C(C)(C)C)cc(C(=O)NNC(=O)c2ccncc2)c1	none (no result: MITF TRPM1 HTS)
O=C(Nc1ccc(F)cc1F)c1ccc2c(=O)n3c(nc2c1)CCC3	none (no result: PfHsp90 yeast 2)
O=C(NCc1ccco1)C(=S)N1CCCCC1	none (no result: esBAF inh)
CCOc1ccc(NC(=O)NC2CC(=O)N(c3ccc(OC)cc3)C2)cc1 (stereo not given)	Wnt bcat act 42
O=C(NCC(=O)N1CCN(S(=O)(=O)c2cccs2)CC1)c1ccc(Cl)cc1	Vif imaging 57.8
O=C(CSc1nnc([C@@H]2CCCN2)o1)c1ccc(Cl)cc1	Wnt bcat act 37
COc1ccc(-c2cn(CC3CCCCC3)nn2)cc1	esBAF inh 66.7, MITF TRPM1 HTS 88.4
CCc1ccc(-c2cc(C(=O)Nc3c(C)n(C)n(-c4ccccc4)c3=O)c3ccccc3n2)s1	none (no result: esBAF inh)
CCC(C)NCC(=O)Nc1ccc(-c2nc3cc(NC(=O)CNC(C)CC)ccc3o2)cc1 (stereo not given)	none (no result: MITF TRPM1 HTS)
C=CCOn1c(=O)c(-c2cc3ccccc3o2)[n+]([O-])c2ccccc21	esBAF inh 54 (no result: Wnt bcat act)
Cc1nnc(C)n1/N=C/c1ccc(C(=O)O)cc1	none (no result: PfHsp90 yeast 2)
CSc1ccccc1OCc1cc(C(=O)N2CCSCC2)no1	esBAF inh 69.5, MITF TRPM1 HTS 133.5
COc1cn(-c2ccccc2)nc1C(=O)Nc1ccccc1	esBAF inh 60
CCN1C(=O)/C(=C2/C=Cc3cc(C)ccc3N2CC)N(C)C1=S	none (no result: esBAF inh)

Screens deposited in PubChem BioAssay by Broad Institute.
